p97 inhibitor = blocks human p97 ATPase activity; P55072; recombinant p97 ATPase, Kinase-Glo ATP luminescence, 3 h; inhibition, % at 8 µM; 0.42% of 220,000 active; in the data active = inhibition above about 15%
Target sequence (P55072 whole entry, looked up): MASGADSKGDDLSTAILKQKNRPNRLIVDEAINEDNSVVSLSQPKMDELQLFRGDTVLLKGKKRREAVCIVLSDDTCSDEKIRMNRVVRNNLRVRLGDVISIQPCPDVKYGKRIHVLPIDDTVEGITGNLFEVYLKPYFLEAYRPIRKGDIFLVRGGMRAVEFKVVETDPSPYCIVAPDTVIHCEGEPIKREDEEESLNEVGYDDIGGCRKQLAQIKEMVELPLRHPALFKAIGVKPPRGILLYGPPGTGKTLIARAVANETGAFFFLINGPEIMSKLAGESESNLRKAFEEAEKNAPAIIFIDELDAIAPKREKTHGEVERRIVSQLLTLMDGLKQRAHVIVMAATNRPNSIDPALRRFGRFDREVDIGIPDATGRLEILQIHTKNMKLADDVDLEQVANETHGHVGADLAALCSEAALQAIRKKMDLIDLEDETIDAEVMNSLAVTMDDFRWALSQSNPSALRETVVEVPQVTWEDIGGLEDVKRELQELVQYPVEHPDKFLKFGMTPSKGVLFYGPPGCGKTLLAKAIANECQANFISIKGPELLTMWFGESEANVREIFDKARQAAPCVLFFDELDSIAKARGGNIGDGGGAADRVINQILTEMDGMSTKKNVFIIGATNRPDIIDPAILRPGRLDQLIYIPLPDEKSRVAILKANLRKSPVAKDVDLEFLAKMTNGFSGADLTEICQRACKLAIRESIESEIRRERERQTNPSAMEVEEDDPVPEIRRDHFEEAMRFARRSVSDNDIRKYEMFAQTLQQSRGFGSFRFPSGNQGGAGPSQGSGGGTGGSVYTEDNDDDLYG
Redox H2O2 prof = compounds producing H2O2 with reducing agent – biochemical, NIH compound library profiling, artefact control for MLSCN library redox annotation, primary screen. AID 878. activation, % at 10 µM. 0.03% of 200,000 active. DTT-dependent redox cycling H2O2, phenol red/HRP absorbance; 100% = 100 µM peroxide control, 0% = buffer;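 active = activation of at least 50% relative to the plate's high and low controls in the primary single-dose screen; inactive = activation below 50%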;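 note: compound incubated with DTT at 0.8 mM final as the reducing agent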
S1P4 antagonist = human S1P4 receptor antagonism | inhibition, % at 4.98 µM | 0.26% of 220,000 active | S1P4-expressing cells, antagonist mode, reporter read-out; in the data active = inhibition above about 29%
S1P3 antagonist = antagonists of human S1P3 receptor | CHO S1P3 NFAT-BLA reporter, FRET fluorescence, antagonist mode | inhibition, % at 4.98 µM | 0.27% of 170,000 active | AID 485;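 active = inhibition above the plate cutoff, the mean inhibition of test wells on that plate plus 3 SD, cut at about 28% in these data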;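 note: cells challenged with S1P at its EC80 of 0.8 µM; blue over green emission ratio from cleaved BLA substrate after 4 h stimulation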
S1P4 agonist = agonists of human S1P4 receptor. S1P4-expressing cell line, agonist reporter assay. AID 1509. activation, % at 4.98 µM. 0.35% of 220,000 active. O95977; in the data active = activation above about 11%
SUMO HTRF inh = inhibitors of human SUMOylation (UBC9); P63279; HTRF SUMOylation assay, SAE1/SAE2 + UBC9, in vitro; inhibition, % at 35 µM; 0.36% of 290,000 active; AID 2006; in the data active = inhibition above about 50%, passing the limit was not always enough
S1P4 antag cf = human S1P4 antagonism, confirmation. shares compounds with S1P4 antagonist. S1P4-expressing cell line, antagonist mode, reporter read-out. inhibition, % at 4.98 µM. 71% of 520 active; in the data active = inhibition above about 30%
S1P1 antag = blocks human S1P1, counter-screen for S1P4 antagonists | shares compounds with S1P4 antagonist | cell-based S1P1 antagonist counterscreen, inhibition | inhibition, % at 4.98 µM | 37% of 520 active | AID 1564; in the data active = inhibition above about 40%;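 note: receptor stimulated with S1P near its EC80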
Large screens that a line does not name were inactive (follow-up assays come after a bar, where shown). Most compounds without a hit are left out; they make up all but 1.1% or so of the library.

COC(=O)COc1ccc(S(=O)(=O)N2CCN(c3ccccc3F)CC2)cc1	S1P4 antagonist 29.3 | S1P4 antag cf inactive | S1P1 antag inactive
Cc1nn(C)c2ncc(C(=O)c3cc(F)ccc3O)cc12	none (no result: S1P3 antagonist)
CC1=CC(=O)C=C(C)C1=NOS(=O)(=O)c1ccccc1	S1P4 antagonist 32.7 (no result: S1P3 antagonist) | S1P4 antag cf 98.2 | S1P1 antag inactive
CCC(C(=O)O)n1c2ccccc2c2cn[nH]c(=O)c21 (configuration not stated)	none (no result: p97 inhibitor, Redox H2O2 prof, S1P4 antagonist, S1P3 antagonist, S1P4 agonist)
CC(/C=N/N1CCN(c2ccccc2)CC1)=C\c1ccccc1	none (no result: S1P3 antagonist)
COc1ccc(C(=O)N2CCN(c3ccccn3)CC2)cc1[N+](=O)[O-]	none
CC(C)CC(=O)/C(=C\c1ccc(Cl)cc1Cl)n1cncn1	S1P4 antagonist 52.6 | S1P4 antag cf 119.3 | S1P1 antag 95.8
COc1cc([N+](=O)[O-])cc(/C=N/NC(=O)CC#N)c1O	none (no result: SUMO HTRF inh)
CCCC(=O)N1CCN(c2ccc(NC(=O)c3ccc(Br)o3)cc2)CC1	none
CC(C)c1nnc(NC(=O)CCS(=O)(=O)c2nc(-c3cccs3)cc(C(F)(F)F)n2)s1	S1P4 antagonist 50.0 | S1P4 antag cf 108.7 | S1P1 antag 53.9
CN(c1ccccc1)c1ccc(/C=C/[N+](=O)[O-])cc1	S1P4 antagonist 55.5 | S1P4 antag cf 119.4 | S1P1 antag 66.5
NC(=O)c1nnn(-c2nonc2N)c1-c1ccc([N+](=O)[O-])cc1	none
CC(=O)Nc1ccc(S(=O)(=O)Nc2cc(C)cn(Cc3ccccc3)c2=O)cc1	none (no result: p97 inhibitor, Redox H2O2 prof, S1P4 antagonist, S1P3 antagonist, S1P4 agonist)
COc1ccccc1C(=O)OCc1nc(N)nc(Nc2ccccc2C)n1	S1P4 antagonist 107.0 | S1P4 antag cf inactive | S1P1 antag inactive
COc1ccc(/C=c2/sc3n(c2=O)C(c2ccccc2OC)C2=C(N=3)c3ccccc3CC2)cc1O (configuration not stated)	S1P4 antagonist 33.3 (no result: S1P3 antagonist) | S1P4 antag cf 77.7 | S1P1 antag 69.5
COc1c(Cl)cc(Cl)cc1/C=N/NC(=O)c1nnn(-c2nonc2N)c1CN1CCC(C)CC1	none (no result: p97 inhibitor, Redox H2O2 prof, S1P4 antagonist, S1P3 antagonist, S1P4 agonist)
Nc1cccc2c1C(=O)N(C(=O)c1ccc(Cl)c(S(=O)(=O)N3CCCCCC3)c1)C2=O	S1P4 antagonist 31.9 (no result: S1P3 antagonist) | S1P4 antag cf 32.9 | S1P1 antag inactive
CC(=O)n1cc(N(C(=O)CCl)c2ccccc2)c2ccccc21	S1P4 antagonist 42.4 (no result: Redox H2O2 prof) | S1P4 antag cf 100.0 | S1P1 antag inactive
CC(C)OC(=O)/C(=C\c1ccccc1)NC(=O)c1ccccc1	none
CC1=CC(=O)C(C(C)C)=C/C1=N/OS(=O)(=O)c1ccccc1	S1P4 antagonist 38.2 (no result: Redox H2O2 prof) | S1P4 antag cf 78.5 | S1P1 antag inactive
CC1=NNC(=O)/C1=C\c1cn(-c2ccccc2)nc1-c1ccccc1	S1P4 antagonist 35.6 | S1P4 antag cf 116.4 | S1P1 antag 55.3
C/C(=N\NC(=O)c1ccc([N+](=O)[O-])cc1)c1cc2ccccc2oc1=O	none
COc1cc(/C=N/Nc2nc(N3CCCCC3)nc(N3CCCCC3)n2)ccc1OC(=O)c1ccco1	none
CNC(=O)c1c(NC(=O)c2ccc(S(=O)(=O)N3CCCc4ccccc43)cc2)sc2c1CCN(C)C2	none (no result: Redox H2O2 prof)
Cc1ccc2c(c1)/C(=N/OS(=O)(=O)c1ccccc1)CCS2	none (no result: S1P3 antagonist, SUMO HTRF inh)
O=C(Cn1ncc(Cl)c(Cl)c1=O)N1CCN(S(=O)(=O)c2ccc3ccccc3c2)CC1	S1P4 antagonist 40.5 | S1P4 antag cf 115.8 | S1P1 antag 68.9
COc1ccc(/C=N/NC(=O)c2cc(C34CC5CC(CC(C5)C3)C4)[nH]n2)cc1OC	none
Oc1ccc(O)c(-c2cnns2)c1	none
CCC(=O)N1CCN(c2ccc(NC(=O)c3ccc([N+](=O)[O-])o3)cc2)CC1	S1P4 antagonist 77.8 | S1P4 antag cf 85.1 | S1P1 antag 73.9
COCCCN1CCN(C2Cc3ccccc3Sc3ccc(Cl)cc32)CC1 (configuration not stated)	S1P4 antagonist 29.1 | S1P4 antag cf inactive | S1P1 antag inactive
COc1ccccc1C(c1nnnn1C(C)(C)C)N1CCCCCC1 (configuration not stated)	S1P4 antagonist 32.3 | S1P4 antag cf inactive | S1P1 antag inactive
O=C(Oc1cccc(/C=N/Nc2nc(Nc3ccccc3)nc(N3CCOCC3)n2)c1)c1ccco1	S1P4 antagonist 37.9 | S1P4 antag cf 70.3 | S1P1 antag 47.6
O=C(/C=C/c1cc(Br)ccc1O)c1ccco1	S1P4 antagonist 54.8 (no result: Redox H2O2 prof) | S1P4 antag cf 103.0 | S1P1 antag 55.5
NC(=O)C1CCN(C(c2ccccc2Cl)c2nnnn2Cc2ccc3c(c2)OCO3)CC1 (configuration not stated)	none
N#CCSc1nnc(SCC#N)s1	S1P4 antagonist 31.9 (no result: Redox H2O2 prof) | S1P4 antag cf inactive | S1P1 antag inactive
Nc1nc(OCC2CCCCC2)c2[nH]cnc2n1	none (no result: p97 inhibitor, Redox H2O2 prof, S1P4 antagonist, S1P3 antagonist, S1P4 agonist)
COc1ccc(C(=O)Nc2ccnn2C2CCN(C(=O)c3cnsn3)CC2)cc1	none (no result: p97 inhibitor, Redox H2O2 prof, S1P4 antagonist, S1P3 antagonist, S1P4 agonist)
Cc1ccc(CN2CCN(Cc3cn[nH]c3-c3ccccc3)CC2CCO)o1 (configuration not stated)	none
N#CCCN1CCN(Cc2cc(-c3ccccc3)ccc2O)CC1	S1P4 antagonist 39.2 | S1P4 antag cf inactive | S1P1 antag inactive
CCOC(=O)c1nc(C)nc(Sc2n[nH]c(-c3cc(C(F)(F)F)cc(C(F)(F)F)c3)n2)c1C	none (no result: Redox H2O2 prof)
N#CCSc1nnc(N)s1	none
CC(C)NC(=O)N(Cc1ccccc1)Cc1cccs1	none (no result: Redox H2O2 prof)
COCCCNC(=O)CC1C(=O)N(Cc2ccccc2)C(C)c2nc3ccccc3n21 (configuration not stated)	none
COc1ccc(S(=O)(=O)N2CCOC2CNC(=O)C(=O)NCCN2CCOCC2)cc1C (configuration not stated)	none (no result: p97 inhibitor, Redox H2O2 prof, S1P4 antagonist, S1P3 antagonist, S1P4 agonist)
COc1ccc(/C=C(/C(=O)c2ccc(Cl)cc2Cl)n2cncn2)cc1	S1P4 antagonist 37.1 (no result: S1P3 antagonist) | S1P4 antag cf inactive | S1P1 antag inactive
CCCC(=O)N1CCN(c2ccc(NC(=O)c3ccc([N+](=O)[O-])o3)cc2)CC1	S1P4 antagonist 77.7 | S1P4 antag cf 101.1 | S1P1 antag 83.8
O=C(Nc1ccc(F)cc1)c1nn(-c2ccccc2)c(=O)cc1Cl	S1P4 antagonist 45.5 | S1P4 antag cf 74.7 | S1P1 antag 71.0
Cc1nn(Cc2ccc(F)cc2)c(C)c1NC(=O)c1cc(-c2ccc3c(c2)OCO3)on1	none
O=C(CSc1n[nH]c(-c2ccco2)n1)Nc1ccccc1Cl	none (no result: p97 inhibitor, Redox H2O2 prof, S1P4 antagonist, S1P3 antagonist, S1P4 agonist)
CCCC(C)NC(=O)Cc1ccc(Br)cc1 (configuration not stated)	none
CC1=NN(c2ccc(C)cc2)C(=O)/C1=C/c1ccc(-c2cc([N+](=O)[O-])ccc2O)o1	none (no result: p97 inhibitor, Redox H2O2 prof, S1P4 antagonist, S1P3 antagonist, S1P4 agonist)
CN(C)/C=C/C(=O)c1cnc(-c2ccccc2)s1	S1P4 antagonist 38.1 | S1P4 antag cf inactive | S1P1 antag inactive
CC(C)(C)c1cc(C(=O)NN)n(Cc2ccc(F)cc2)n1	none (no result: Redox H2O2 prof)
CC1CC(C)(C)Nc2ccc(N=O)cc21 (configuration not stated)	S1P4 antagonist 36.8 | S1P4 antag cf 50.4 | S1P1 antag inactive
O=C(Cc1ccccc1)NC1CCS(=O)(=O)C1 (configuration not stated)	none (no result: S1P3 antagonist)

Source: PubChem BioAssay (several laboratories)
